Results filed as inconclusive are left out. Entries that show only a call come without a potency. Active and inactive are the calls of the source. Calls come from the whole dose curve; as a rule, active = well fitted cell-killing curve with a large enough effect in the repeat runs; inconclusive = weak or mixed curves, or effect the other way; inactive = flat fitted curve, though single readings scatter.

Results on 40 compounds are retold here after PubChem BioAssay (Tox21).

A short description of this assay: qHTS assay to identify small molecule antagonists of the estrogen receptor alpha (ER-alpha) signaling pathway using the BG1 cell line in the presence of 0.1 nM 17-beta-estradiol - cell viability counter screen (AID 1259241). Note: nearly all actives have a fitted effect of over 40% in size. The settings on record: VM7Luc4E2 (BG1) viability, CellTiter-Fluor protease, 22 h, 0.1 nM estradiol agonist added; series mostly up to 92.4 µM. The source says: National Center for Advancing Translational Sciences [NCATS]
NIH Chemical Genomics Center [NCGC]
U.S. Environmental Protection Agency [EPA]
National Institutes of Environmental Health Sciences [NIEHS]
National Toxicology Program [NTP]
U.S. Food and Drug Administration [FDA]
Estrogen receptor (ER), a member of the nuclear hormone receptor plays an important role in development, metabolic homeostasis and reproduction. Two subtypes of ER, ER-alpha and ER-beta, have similar expression patterns with some uniqueness in both types. Endocrine disrupting chemicals (EDCs) and their interactions with steroid hormone receptors like ER causes disruption of normal endocrine function. Therefore, it is important to understand the effect of environmental chemicals in ER signaling pathway. For identifying ER antagonists, VM7Luc4E2 cell line was used to screen against Tox21 compound libraries.
VM7Luc4E2 cell line (provided by Denison MS, University of California) endogenously express full-length ER-alpha and is stably transfected with a plasmid containing four estrogen responsive elements (ERE) upstream of a luciferase reporter gene. The current screening for identification of ER-alpha inhibitors against Tox21 compound libraries used lower concentration (0.1 nM) of 17beta-Estradiol as a stimulator. The cytotoxicity of the Tox21 compound libraries against VM7Luc4E2 cell line was tested by measuring live-cell protease activity using CellTiter-Fluor assay in the same wells.
Tox21 Assay Protocol Summary:
VM7Luc4E2 cells were cultured in phenol red free assay medium containing 10% charcoal stripped FBS for 5 days prior to the assay. The cells were dispensed at 4,000 cells/well in 4 uL of assay medium into white wall/solid-bottom 1536-well plates (Corning Life Sciences, Corning, NY) using a Multidrop Combi (ThermoFisher Scientific, Waltham, MA) dispenser. After the assay plates were incubated at 37C and 5% CO2 for 24 hr, 23 nL of compounds dissolved in DMSO, positive controls or DMSO only was transferred to the assay plates by a Pintool station (Kalypsys, San Diego, CA). The transfer of compounds was followed by the addition of 1 uL of 0.1 nM (final concentration) agonist (17beta-Estradiol)/assay medium using a Flying Reagent Dispenser (FRD, Aurora Discovery, San Diego, CA). The plates were incubated at 37C and 5% CO2 for 22 hr. For cytotoxicity assay, 1 uL of CellTiter-Fluor reagent (Promega Corporation, Madison, WI) was added to each well using the FRD and after 30 min incubation at 37C and 5% CO2, The fluorescence intensity was measured using ViewLux plate reader (PerkinElmer, Shelton, CT).
For `O=[Si]=O`, the Potency entry is “inactive”.

In the case of `CC(C)c1ccccc1O`, the Potency entry is “inactive”.

On to `CCOC(=O)CCCCCCCCC(=O)OCC`, for which the Potency result was “inactive”.

Turning to `O=C1OC(=O)c2ccccc21`, the Potency result is “inactive”.

In the case of `C=CCOC(=O)c1ccc(C(=O)OCC=C)c(C(=O)OCC=C)c1`, the Potency result was “inactive”.

For the compound `Nc1cc(Cl)cc(S(=O)(=O)O)c1O`, the Potency entry was “inactive”.

With `CCCCC(C)C(=O)O` (stereo not given), the Potency result was “inactive”.

For the compound `CN(C)CCCNCCC#N`, the Potency result is “inactive”.

On to `O=c1cc(O)c(Cl)c[nH]1`, for which the Potency result is “inactive”.

As to `CCCCCCCCCCCCOC(C)=O`, the Potency result was “inactive”.

Consider `Oc1ccccc1Cc1ccccc1O`, for which the Potency result is “inactive”.

`O=C(O)CCNC(=O)c1ccccc1`: the Potency result was “inactive”.

On to `C[N+](C)(C)CC(O)CCl` (stereo not given), for which the Potency entry was “inactive”.

For `C=C(C)C(=O)OC`, the Potency entry was “inactive”.

For `CO[Si](CCCS)(OC)OC`, the Potency entry was “inactive”.

Take `O=C(O)c1ccccc1C(=O)OCc1ccccc1`: the Potency result is “inactive”.

Consider `CNCc1ccccc1`, for which the Potency result is “inactive”.

Turning to `C=CC(C)(O)CC/C=C(\C)CC` (stereo not given), the Potency result is “inactive”.

For the compound `CC(=O)OC[C@H]1O[C@@H](OC(C)=O)[C@H](OC(C)=O)[C@@H]1OC(C)=O`, the Potency result is “inactive”.

Turning to `CC(C)CCCCCCOC(=O)C1CCCCC1C(=O)OCCCCCCC(C)C` (stereo not given), the Potency result is “inactive”.

Turning to `CC(C)COC(=O)/C=C/c1ccccc1`, the Potency entry was “inactive”.

For the compound `CCCCC(CC)COC(=O)c1ccccc1` (stereo not given), the Potency entry was “inactive”.

Regarding `CCCCCN(CCCOC)C(=O)C(CCC(=O)O)NC(=O)c1ccc(Cl)c(Cl)c1` (stereo not given), the Potency entry was “inactive”.

Consider `CCOC(=O)CCc1ccccc1`, for which the Potency entry is “inactive”.

In the case of `CCCCCCCC/C=C\CCCCCCCC(=O)OC[C@@H](O)[C@H]1OC[C@H](O)[C@H]1O`, the Potency entry is “inactive”.

Take `C[CH2][Ge]([Cl])([CH2]C)[CH2]C`: the Potency entry was “inactive”.

`C1=CCC(c2ccccc2)CC1` (stereo not given): the Potency result was “inactive”.

For the compound `C=C(C)[C@@H]1CC[C@@H](C)C[C@@H]1O`, the Potency result was “inactive”.

In the case of `O=C(COCCOCCOCC(=O)Nc1c(I)cc(I)c(C(=O)O)c1I)Nc1c(I)cc(I)c(C(=O)O)c1I`, the Potency entry was “inactive”.

Consider `NS(=O)(=O)c1cc2c(cc1Cl)NC(CC1CCCC1)NS2(=O)=O` (stereo not given), for which the Potency result was “inactive”.

In the case of `CCC(=O)OCCC(C)CCC=C(C)C` (stereo not given), the Potency entry was “inactive”.

With `CN[C@@H]1[C@H](O)[C@H](NC)[C@H]2O[C@@]3(O)C(=O)C[C@@H](C)O[C@H]3O[C@@H]2[C@H]1O`, the Potency result is “inactive”.

As to `CCC(C)N` (stereo not given), the Potency entry is “inactive”.

Turning to `FC(F)(F)c1ccc(Cl)cc1Cl`, the Potency result was “inactive”.

With `CCC1Nc2cc(Cl)c(S(N)(=O)=O)cc2S(=O)(=O)N1` (stereo not given), the Potency result was “inactive”.

For `CCCCCC1CCCC(=O)O1` (stereo not given), the Potency entry is “inactive”.

With `Cc1oc(=O)oc1CN1CCN(c2cc3c(cc2F)c(=O)c(C(=O)O)c2n3C(C)S2)CC1` (stereo not given), the Potency result is “inactive”.

Turning to `C1CCN2C[C@@H]3C[C@@H](CN4CCCC[C@@H]34)[C@H]2C1`, the Potency entry was “inactive”.

Consider `CCCCCCCCOC(C)=O`, for which the Potency entry was “inactive”.

Regarding `C=CCOCC(CO)(COCC=C)COCC=C`, the Potency result was “inactive”.
